Bioassay records from PubChem BioAssay.
The list is not random: actives were taken first. Their share in the collection is about 4.7%.
TRHR agonist: agonists of human TRH receptor. AID 493084. TRHR cells, calcium flux fluo-8, FDSS agonist mode. activation, % at 2 µM. P34981. 360,000 compounds, 0.18% hits; note: 0% is about no effect
Target sequence (P34981 whole entry, looked up): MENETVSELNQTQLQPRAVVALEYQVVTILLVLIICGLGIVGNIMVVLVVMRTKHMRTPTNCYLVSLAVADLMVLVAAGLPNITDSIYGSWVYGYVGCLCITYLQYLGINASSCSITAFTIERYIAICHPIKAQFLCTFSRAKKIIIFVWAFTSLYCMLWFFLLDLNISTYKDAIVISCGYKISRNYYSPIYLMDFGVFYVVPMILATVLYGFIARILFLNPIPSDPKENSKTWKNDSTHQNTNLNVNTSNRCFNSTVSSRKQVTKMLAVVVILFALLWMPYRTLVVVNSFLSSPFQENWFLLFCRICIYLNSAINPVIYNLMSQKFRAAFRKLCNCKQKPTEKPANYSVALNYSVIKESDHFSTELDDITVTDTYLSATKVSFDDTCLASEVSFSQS
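TRHR-expressing cells loaded with fluo-8 calcium dye; 23 nL library compound pin-transferred, kinetic FDSS fluorescence (Ex 480/Em 530) recorded about 180 s for agonist-induced calcium release, before a 10 nM TRH EC20 addition for potentiator mode.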
D1 agonist: human D1 receptor agonism; activation, % at 2 µM; P21728; AID 504660; HEK293 T-REx D1 cells, calcium flux, agonist mode; 360,000 compounds, 1% hits; note: 0% is about no effect
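Agonism was scored from calcium flux recorded over 180 s (1 read/s) after pintool compound addition, following a 10-cycle baseline. Cells were inducible force-coupled HEK293 TREx D1, plated overnight at 30 C and loaded with no-wash calcium dye.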
D1 potentiator: potentiators of human D1 dopamine receptor; P21728; HEK293 TREx D1 cells, calcium flux, dopamine EC20 potentiation; potentiation, % at 10 µM; 360,000 compounds, 0.036% hits; AID 504651; in the data active = potentiation above about 30%; note: 0% is about no effect
TRHR enhancer: TRH receptor (human) allosteric enhancement; enhancement, % at 2 µM; P34981; 360,000 compounds, 0.66% hits; TRHR cells, fluo-8 calcium fluorescence, EC20 TRH enhancement; in the data active = enhancement above about 30%; note: 0% is about no effect
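Enhancer read-out: after compound pinning and an initial kinetic agonist-mode read, an EC20 of TRH (10 nM final) was injected and fluo-8 calcium signal (Ex 480/Em 530) followed at 1 s/cycle for 100 cycles in TRHR-expressing cells.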
D1 antag: human D1 dopamine receptor antagonism; activity change, negative = inhibition, % at 10 µM; P21728; AID 504652; 360,000 compounds, 3.2% hits; HEK293 TREx D1 cells, calcium flux, dopamine EC80; hits give low values; in the data active = activity change below about -30%; note: % is set by controls: 0 for no effect and ±100 for the full control effect
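Cells carrying a force-coupled, tetracycline-inducible human D1 receptor report calcium flux. Each well gets a 10 s baseline, compound with 180 s monitoring, then an EC80 dopamine stimulus with a second 180 s kinetic read.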
An asterisk follows results filed as active; nt = no result shown. Cut-off read from the data, not from the text of the source, unless noted: active = activation above about 30%; inactive = the rest.

SMILES | TRHR agonist | D1 agonist | D1 potentiator | TRHR enhancer | D1 antag
Cc1ccc(C(=O)CCC(=O)OCC(=O)NNC(=O)c2ccccc2Cl)cc1 | -1 | 1 | -4 | 32* | -8
O=[N+]([O-])C(C1CCS(=O)(=O)C1)C1CCS(=O)(=O)C1 (configuration not stated) | 0 | 1 | -4 | 4 | -33*
CCOC(=O)c1ccc(NC(=O)CSc2nc3ncc(Br)c(C)c3[nH]2)cc1 | 0 | 6 | -3 | 23 | 2
N=c1c2c(-c3ccccc3)c(-c3ccccc3)n(Cc3ccco3)c2ncn1CCO | 0 | 2 | -4 | -4 | 27
COc1ccc(CN(C(=O)c2nsc(Cl)c2Cl)C(C(=O)NC2CCCCC2)c2ccc(OC)cc2)cc1 (configuration not stated) | 2 | 1 | -4 | -7 | 5
Cc1ccc(SCc2cc(=O)[nH]c(Nc3nc(C)c4cccc(C)c4n3)n2)cc1 | 0 | 2 | -5 | 1 | 5
Cc1ccccc1C(=O)Nc1cccc(-c2nc3cccnc3s2)c1 | 0 | -1 | 1 | -3 | -22
CS(=O)(=O)N1CCC(C(=O)Nc2cc(Cl)ccc2Cl)CC1 | -1 | 1 | 1 | 4 | 2
COCCCn1c(SCC(=O)NCc2ccccc2)nc2c(sc3ccccc32)c1=O | 0 | 6 | -3 | -3 | -39*
N#Cc1c(NC(=O)Cn2cnc3ccccc3c2=O)oc(-c2ccccc2)c1-c1ccccc1 | 0 | 4 | -11 | -5 | -55*
N#Cc1nc(Nc2ccc(C(F)(F)F)cc2)nc(NC2CCCC2)n1 | 0 | 8 | -6 | -1 | -10
COc1ccccc1NC(=O)COC(=O)CCn1c(C)csc1=O | 0 | 0 | -8 | 0 | -33*
OCC1(Cc2cccc(C(F)(F)F)c2)CCN(Cc2cc3ccccc3o2)CC1 | 1 | 10 | -1 | -3 | 8
CC1CCCCC1N(C)C1CCN(C(=O)CNC(=O)/C=C/c2cccc(Cl)c2)CC1 (configuration not stated) | -1 | 14 | -2 | 0 | -31*
O=C1C=C(c2ccc3[nH]ccc3c2)C[C@@H](c2ccc(Cl)cc2)C1 | 0 | 3 | 4 | 4 | nt
COc1cc2c(cc1NC(=O)COc1ccc(Br)c(C)c1)oc1ccccc12 | 0 | 1 | 0 | 5 | -11
N=C1/C(=C\c2coc3ccccc3c2=O)C(=O)N=C2SC=CN12 | 199* | 342* | -6 | 53* | -13
Cc1ccc(S(=O)(=O)N(CC(=O)Nc2cccc(C(F)(F)F)c2)C(=O)N2CCN(C)CC2)cc1 | 0 | 2 | -6 | 16 | -38*
N#C/C(=C\c1ccc(C(=O)O)cc1)c1ccccn1 | 1 | -1 | -2 | 0 | 11
CCCn1ccc2c(OCC(=O)Nc3cc(C)ccc3C)cccc2c1=O | 0 | 46* | -4 | 23 | nt
COc1ccc(OC)c(CNC(=O)c2cc3ccc4cccnc4c3[nH]2)c1 | -2 | 11 | -4 | 8 | -6
COc1ccc(-c2cc(C)no2)cc1S(=O)(=O)NCCCN1CCN(c2ccccc2)CC1 | -1 | 7 | -17 | -1 | -33*
CC(=O)N1CCCc2cc(S(=O)(=O)N(C)CC(=O)Nc3ccc(C(C)C)cc3)ccc21 | 0 | 7 | -4 | -1 | -11
Cc1cccc(C)c1OCC(=O)NCC1(N2CCOCC2)CCCCC1 | -2 | 2 | 0 | 2 | -1
Cc1cccc2sc(N(Cc3cccnc3)C(=O)Cc3ccccc3)nc12 | 1 | 10 | 0 | -1 | nt
SMILES | TRHR agonist | D1 agonist | D1 potentiator | TRHR enhancer | D1 antag
CCOC(=O)N1CCC(Nc2c(NCCCN3CCN(C4CCCCC4)CC3)c(=O)c2=O)CC1 | -2 | 3 | -7 | 1 | -43*
COc1ccc(NC(=O)CC2Oc3ccccc3NC2=O)cc1 (configuration not stated) | 0 | 1 | -16 | 2 | -40*
COc1ccc(C(CCNCc2ccc(N(C)C)cc2)c2ccccc2)cc1 (configuration not stated) | 1 | 28 | 0 | 6 | 4
CCOC(=O)C1CN(S(=O)(=O)c2ccc(C)cc2)c2ccccc2O1 (configuration not stated) | 2 | 6 | -6 | -1 | -45*
Cc1cccc(C)c1N/C=C/c1onc(C)c1[N+](=O)[O-] | 1 | -1 | -6 | 6 | -7
Cc1onc(-c2ccccc2)c1C(=O)N/N=C/c1ccccc1OC(C)C | 0 | 4 | -4 | -6 | -31*
O=C(CN1C(=O)c2cccnc2C1=O)c1ccccc1 | 0 | -1 | -7 | 7 | -31*
CCn1c(SCC(=O)Nc2cccc(Cl)c2)nnc1-c1nonc1NC(C)=O | -1 | 3 | -2 | -8 | 2
Cc1ncc(CN2CCN(Cc3ccccc3)C(CCO)C2)s1 (configuration not stated) | -1 | 0 | 5 | 22 | -6
C=CCn1c(CCc2ccccc2)nnc1SCC(N)=O | 0 | 1 | -6 | 32* | -3
Cc1ccc(-c2[nH]c3cc(C(N)=O)ccc3c(=O)c2O)cc1 | 1 | 2 | -7 | 10 | -36*
COc1cccc(CN(C)C(=O)c2cc(-c3cccs3)nc3ccccc23)c1 | 1 | 11 | -3 | -4 | -11
COc1ccc(OCc2cc(C(=O)N(C)Cc3nccn3C)no2)c2ccccc12 | -1 | 2 | -1 | -4 | -40*
Cc1ccc2nc(/C(C#N)=C/c3cn[nH]c3-c3ccc(F)cc3)[nH]c2c1 | 0 | 1 | -1 | -6 | -45*
O=c1c2sc3ccccc3c2n(Cc2ccccc2)c(=O)n1CCc1ccccc1 | 1 | 0 | -1 | -3 | -52*
CN(c1ccc(C(=O)Nc2cccnc2)cc1)S(=O)(=O)c1ccccc1 | 0 | 0 | -3 | 6 | -6
CCCNC(=O)c1ccc2c(=O)c(O)c(-c3ccc(OC)cc3)[nH]c2c1 | 2 | 1 | -8 | -5 | -35*
O=C(NC1CC2CCCC(C1)N2Cc1ccccc1)c1ccc([N+](=O)[O-])cc1 (configuration not stated) | 0 | 4 | 1 | 3 | -57*
c1ccc2c(c1)OC(CCCN1CCCCC1)c1ccccc1S2 (configuration not stated) | 2 | 14 | -7 | 8 | -85*
COc1cc(/C=N/NC(=O)c2ccc(CSc3nc4ccccc4[nH]3)cc2)cc(OC)c1OC | -1 | 11 | -10 | 4 | -33*
CN1CCN(S(=O)(=O)c2cccc(C(=O)N(C)Cc3cccs3)c2)CC1 | -1 | 3 | nt | -6 | -46*
COc1ccccc1NS(=O)(=O)c1cccc(C(=O)NNC(=O)c2ccc(=O)[nH]c2)c1 | 0 | 6 | nt | -3 | -32*
CC(=O)NCCCc1nc2ccccc2n1Cc1ccccc1C | 0 | 42* | -12 | 1 | 6
CCOC(=O)C1(CCc2ccccc2)CCN(Cc2ccc(OC)cc2)CC1 | 0 | -1 | -5 | 0 | 20
CC1CCCCN1S(=O)(=O)c1ccc(S(=O)(=O)N2CCCC2)cc1 (configuration not stated) | 0 | 4 | -9 | 0 | -7
